This note sets out measurements from PMC7862700, “An all-to-all approach to the identification of sequence-specific readers for epigenetic DNA modifications on cytosine”.

Holding throughout (test): DAPPL (digital affinity profiling via proximity ligation, sequencing); 10 mM Tris-HCl pH 7.5, 50 mM NaCl, 1 mM DTT, 4% glycerol, room temperature, 30 min; GST-TFs on glutathione beads, 16-mer random dsDNA library, 0.1% formaldehyde crosslink after washing; high values mean tight binding
Common to all, as to conditions: protein: recombinant; tags: N-terminal GST; dsDNA, one strand shown

The target in one assay is T1, ERG (Homo sapiens, UniProt P11308 1-479).
T1 sequence: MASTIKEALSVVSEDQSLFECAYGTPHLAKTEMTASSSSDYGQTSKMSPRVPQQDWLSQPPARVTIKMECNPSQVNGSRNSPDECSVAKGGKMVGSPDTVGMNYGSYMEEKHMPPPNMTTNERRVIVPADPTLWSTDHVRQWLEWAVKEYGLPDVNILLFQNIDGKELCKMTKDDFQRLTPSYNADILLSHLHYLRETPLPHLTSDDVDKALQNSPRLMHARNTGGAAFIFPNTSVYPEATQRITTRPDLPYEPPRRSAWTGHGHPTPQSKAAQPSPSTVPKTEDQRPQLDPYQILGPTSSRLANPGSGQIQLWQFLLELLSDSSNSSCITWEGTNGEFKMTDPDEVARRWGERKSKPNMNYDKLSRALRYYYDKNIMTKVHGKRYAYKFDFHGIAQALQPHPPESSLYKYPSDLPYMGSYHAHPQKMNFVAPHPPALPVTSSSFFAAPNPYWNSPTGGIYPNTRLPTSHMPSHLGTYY
In outline: (§1)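 Sequencing on an Illumina NextSeq500 followed washing, crosslinking with 0.1% formaldehyde, proximity ligation (BsaI/T4 ligase, 1 h, 37 °C) and PCR amplification of pools that had been incubated for 30 min at room temperature with 200 nmole of a random double-stranded 16-mer DNA library in Tris/NaCl/DTT/glycerol buffer. Each pool held DNA-barcoded human transcription factors, expressed in yeast as GST fusions and captured on glutathione beads, plus a tag-only sample. Binding signal is a hexamer's read frequency for a factor divided by its frequency in the tag-only sample.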

In another assay the target is ELF1 (Homo sapiens, UniProt P32519 1-619). The gist of the method: as §1
The target of another assay is T2, EHF (Homo sapiens, UniProt Q9NZC4 1-300).
T2 sequence: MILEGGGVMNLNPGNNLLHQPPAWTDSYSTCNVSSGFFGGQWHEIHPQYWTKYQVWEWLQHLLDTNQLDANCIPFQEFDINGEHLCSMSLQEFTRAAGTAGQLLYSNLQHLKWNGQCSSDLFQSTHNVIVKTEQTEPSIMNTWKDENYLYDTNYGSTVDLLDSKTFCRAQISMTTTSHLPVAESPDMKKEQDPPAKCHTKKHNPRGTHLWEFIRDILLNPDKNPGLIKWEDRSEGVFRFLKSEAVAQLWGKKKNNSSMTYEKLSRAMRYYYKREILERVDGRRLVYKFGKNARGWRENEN
The gist of the method: as §1

In a further assay the target is SPIB (Homo sapiens, UniProt Q01892 1-262). In outline:
as §1

The target in another assay is ETV5 (Homo sapiens, UniProt P41161 1-510). In outline: as §1
A further assay concerns the target T3, SPIC (Homo sapiens, UniProt Q8N5J4 1-248).
T3 sequence: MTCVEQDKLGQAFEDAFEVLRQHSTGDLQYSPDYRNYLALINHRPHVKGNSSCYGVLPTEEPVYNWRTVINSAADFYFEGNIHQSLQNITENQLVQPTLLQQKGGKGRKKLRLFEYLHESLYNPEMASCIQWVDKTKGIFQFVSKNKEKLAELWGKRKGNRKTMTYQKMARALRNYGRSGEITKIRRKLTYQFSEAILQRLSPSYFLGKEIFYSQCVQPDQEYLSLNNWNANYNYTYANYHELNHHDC
The gist of the method:
as §1

The next assay has as its target ELF4 (Homo sapiens, UniProt Q99607 1-663). The gist of the method: as §1
In another assay the target is ETV1 (Homo sapiens, UniProt P50549 1-477). In outline:
as §1

In another assay the target is T4, ETS2 (Homo sapiens, UniProt P15036 1-469).
T4 sequence: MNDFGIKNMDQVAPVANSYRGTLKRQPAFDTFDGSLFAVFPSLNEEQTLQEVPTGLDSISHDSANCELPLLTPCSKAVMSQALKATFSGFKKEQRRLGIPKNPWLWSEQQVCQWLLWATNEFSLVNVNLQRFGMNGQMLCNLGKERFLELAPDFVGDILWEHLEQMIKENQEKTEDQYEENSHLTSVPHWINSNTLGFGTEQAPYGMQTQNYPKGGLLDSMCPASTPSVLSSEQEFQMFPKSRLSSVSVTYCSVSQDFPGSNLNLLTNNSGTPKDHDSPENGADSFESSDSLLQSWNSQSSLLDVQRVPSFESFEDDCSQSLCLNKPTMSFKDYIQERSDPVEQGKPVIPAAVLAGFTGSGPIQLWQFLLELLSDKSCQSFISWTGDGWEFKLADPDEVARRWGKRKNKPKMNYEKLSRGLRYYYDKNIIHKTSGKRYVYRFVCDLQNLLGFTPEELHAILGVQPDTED
The gist of the method: as §1

For a further assay, the target named is T5, ETV3 (Homo sapiens, UniProt P41162-2 1-143).
T5 sequence: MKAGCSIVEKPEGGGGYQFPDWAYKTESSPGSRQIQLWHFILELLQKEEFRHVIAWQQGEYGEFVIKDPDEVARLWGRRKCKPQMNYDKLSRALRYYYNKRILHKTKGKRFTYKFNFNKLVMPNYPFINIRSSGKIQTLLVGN
In outline:
as §1

SPIB, sequence (Q01892 whole entry): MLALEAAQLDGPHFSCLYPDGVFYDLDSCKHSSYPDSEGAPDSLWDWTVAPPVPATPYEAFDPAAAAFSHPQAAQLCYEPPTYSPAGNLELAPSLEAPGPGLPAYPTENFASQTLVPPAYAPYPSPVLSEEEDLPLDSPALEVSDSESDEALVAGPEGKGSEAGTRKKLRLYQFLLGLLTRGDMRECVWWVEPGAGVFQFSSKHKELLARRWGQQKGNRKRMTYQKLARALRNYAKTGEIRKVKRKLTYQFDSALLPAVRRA
ELF4, sequence (Q99607 whole entry): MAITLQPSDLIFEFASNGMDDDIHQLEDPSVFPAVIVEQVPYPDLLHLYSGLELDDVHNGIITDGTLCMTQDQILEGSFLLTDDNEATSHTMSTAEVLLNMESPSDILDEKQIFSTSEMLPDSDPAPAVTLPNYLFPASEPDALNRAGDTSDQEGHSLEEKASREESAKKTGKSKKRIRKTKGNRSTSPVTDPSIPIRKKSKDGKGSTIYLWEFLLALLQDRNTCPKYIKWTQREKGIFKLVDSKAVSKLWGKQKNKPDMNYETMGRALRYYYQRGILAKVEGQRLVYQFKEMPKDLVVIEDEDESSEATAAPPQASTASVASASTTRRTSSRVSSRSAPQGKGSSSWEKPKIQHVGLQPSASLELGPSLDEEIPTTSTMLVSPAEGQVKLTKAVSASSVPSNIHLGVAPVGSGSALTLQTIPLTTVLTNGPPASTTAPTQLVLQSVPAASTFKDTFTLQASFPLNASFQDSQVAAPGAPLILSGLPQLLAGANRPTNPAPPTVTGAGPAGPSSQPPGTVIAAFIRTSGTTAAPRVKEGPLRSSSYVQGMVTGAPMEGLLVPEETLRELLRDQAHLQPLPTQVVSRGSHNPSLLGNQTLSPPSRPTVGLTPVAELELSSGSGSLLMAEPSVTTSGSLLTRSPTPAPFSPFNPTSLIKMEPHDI
ELF1, sequence (P32519 whole entry): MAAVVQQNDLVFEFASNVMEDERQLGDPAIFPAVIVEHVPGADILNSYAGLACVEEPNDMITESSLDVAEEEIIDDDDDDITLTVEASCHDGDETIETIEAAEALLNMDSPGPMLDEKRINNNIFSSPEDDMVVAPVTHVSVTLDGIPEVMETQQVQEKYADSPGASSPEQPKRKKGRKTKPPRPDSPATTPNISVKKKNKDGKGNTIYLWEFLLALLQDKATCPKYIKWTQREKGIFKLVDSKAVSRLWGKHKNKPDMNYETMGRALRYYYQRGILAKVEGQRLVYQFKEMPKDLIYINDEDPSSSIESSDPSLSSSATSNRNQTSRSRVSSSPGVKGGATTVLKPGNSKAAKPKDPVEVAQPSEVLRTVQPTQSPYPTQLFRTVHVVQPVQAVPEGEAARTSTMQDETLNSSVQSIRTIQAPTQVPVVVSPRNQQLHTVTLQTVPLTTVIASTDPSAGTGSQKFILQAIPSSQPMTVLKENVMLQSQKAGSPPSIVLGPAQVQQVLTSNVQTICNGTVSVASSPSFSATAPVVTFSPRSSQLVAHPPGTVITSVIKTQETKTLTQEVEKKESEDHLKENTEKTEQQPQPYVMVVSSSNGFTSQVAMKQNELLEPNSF
ETV1, sequence (P50549 whole entry): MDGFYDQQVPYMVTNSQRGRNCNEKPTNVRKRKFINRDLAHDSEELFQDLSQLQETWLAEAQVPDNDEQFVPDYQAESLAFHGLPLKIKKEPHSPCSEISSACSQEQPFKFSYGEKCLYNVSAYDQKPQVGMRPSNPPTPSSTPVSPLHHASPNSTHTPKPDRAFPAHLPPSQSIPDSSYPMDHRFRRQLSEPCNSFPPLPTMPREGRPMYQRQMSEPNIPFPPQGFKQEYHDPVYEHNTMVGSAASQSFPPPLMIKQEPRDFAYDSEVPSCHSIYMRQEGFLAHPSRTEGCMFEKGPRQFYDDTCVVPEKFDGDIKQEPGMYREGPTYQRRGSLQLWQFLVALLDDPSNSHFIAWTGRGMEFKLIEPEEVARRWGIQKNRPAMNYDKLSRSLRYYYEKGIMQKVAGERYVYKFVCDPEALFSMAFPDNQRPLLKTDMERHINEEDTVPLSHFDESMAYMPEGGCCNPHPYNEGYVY
ETV5, sequence (P41161 whole entry): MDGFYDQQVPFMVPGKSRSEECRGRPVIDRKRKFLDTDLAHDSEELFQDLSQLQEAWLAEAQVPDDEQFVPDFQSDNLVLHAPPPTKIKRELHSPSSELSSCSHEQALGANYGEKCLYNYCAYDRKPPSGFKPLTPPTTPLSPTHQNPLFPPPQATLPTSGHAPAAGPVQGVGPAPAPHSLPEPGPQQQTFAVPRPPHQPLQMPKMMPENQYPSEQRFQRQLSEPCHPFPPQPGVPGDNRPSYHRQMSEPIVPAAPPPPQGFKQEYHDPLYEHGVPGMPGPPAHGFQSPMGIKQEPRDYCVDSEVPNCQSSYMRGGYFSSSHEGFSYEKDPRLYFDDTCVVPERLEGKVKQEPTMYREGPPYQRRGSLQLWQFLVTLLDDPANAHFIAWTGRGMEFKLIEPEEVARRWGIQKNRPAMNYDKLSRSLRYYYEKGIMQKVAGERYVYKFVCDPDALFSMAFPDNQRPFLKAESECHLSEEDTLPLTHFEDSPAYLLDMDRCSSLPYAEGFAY

Take GAACTG: the binding signal was 1.06 fold enrichment (6-mer frequency, TF over GST control) with ERG; 1.02 fold enrichment (6-mer frequency, TF over GST control) with ELF1; 1.01 fold enrichment (6-mer frequency, TF over GST control) in the assay with EHF; 1.01 fold enrichment (6-mer frequency, TF over GST control) in the assay with SPIB; 1.05 fold enrichment (6-mer frequency, TF over GST control) with ETV5; 1.26 fold enrichment (6-mer frequency, TF over GST control) with SPIC. Moreover, the binding signal with ELF4 was 1.02 fold enrichment (6-mer frequency, TF over GST control); with ETV1 it was 1.05 fold enrichment (6-mer frequency, TF over GST control); with ETS2, 1.02 fold enrichment (6-mer frequency, TF over GST control); with ETV3 it was 1.09 fold enrichment (6-mer frequency, TF over GST control).
